# Results filed as inconclusive are left out. The list shows a part of the results. A call without a number means that no potency is given here. Activity calls are given as the source filed them. Unless noted, the call rests on the fitted dose curve; in most records, active means well fitted curve in the direction sought with a large enough effect; inconclusive means small, poorly fitted or top-dose-only effect, or another doubt; inactive means no such curve, though single readings can be large; an effect the other way counts as inactive or inconclusive.
# How the values were obtained:
# [1] = Counterscreen for APE1 Inhibitors: Fluorescent Dye Displacement Assay (AID 2564); details: DNA fluorescent dye displacement counterscreen, fluorescence; series mostly up to 28.5 µM;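 further: loss of thiazole orange fluorescence as the dye is displaced from duplex DNA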
# Summary of the method: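 Thiazole Orange (250 nM) bound to 50 nM TAMRA-labelled dsDNA with tetrahydrofuran abasic site; displacement by DNA-binding compounds lowers fluorescence. Buffer 50 mM Tris-HCl pH 7.5, 50 mM NaCl, 2 mM MgCl2, 0.01% Tween-20; endpoint read at 480/540 nm.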
# [2] = molecular target: Endonuclease 4 (Escherichia coli (strain K12)) (UniProt P0A6C1); assay: Counterscreen for APE1 Inhibitors: qHTS Assay for Inhibitors of Endonuclease IV (AID 2565); details: E. coli Endo IV, fluorogenic AP-site DNA cleavage; series mostly up to 27.1 µM
# Summary of the method: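 qHTS concentration-response format; LOPAC1280 tested under APE1-screen conditions. 2 nM enzyme, 15 min compound preincubation at RT, then 50 nM TAMRA/BHQ-2 abasic substrate; kinetic fluorescence read, three reads at 60 s intervals.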
# [3] = molecular target: DNA repair nuclease/redox regulator APEX1 (Homo sapiens) (UniProt P27695); assay: Confirmation qHTS Assay for Inhibitors of the Human Apurinic/apyrimidinic Endonuclease 1 (APE1) (AID 2572); details: purified APE1, fluorogenic abasic-site DNA cleavage; series mostly up to 24.4 µM;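 further: fluorescence gain from purified APE1 cutting a TAMRA/BHQ-2 THF abasic duplex; nearly all actives have a fitted effect of over 30% in size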
# Sequence of DNA repair nuclease/redox regulator APEX1 (Homo sapiens) (P27695 whole entry, looked up): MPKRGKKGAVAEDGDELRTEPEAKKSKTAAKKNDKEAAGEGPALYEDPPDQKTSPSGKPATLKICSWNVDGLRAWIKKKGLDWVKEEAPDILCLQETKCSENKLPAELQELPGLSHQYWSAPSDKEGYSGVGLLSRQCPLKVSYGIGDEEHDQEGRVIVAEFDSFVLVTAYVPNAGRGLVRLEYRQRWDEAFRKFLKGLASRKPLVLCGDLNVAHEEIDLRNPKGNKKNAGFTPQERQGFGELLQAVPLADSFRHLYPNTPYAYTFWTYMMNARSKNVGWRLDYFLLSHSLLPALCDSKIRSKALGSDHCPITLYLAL
# Summary of the method: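 Enzyme and test compound were incubated for 15 min at room temperature, after which a 50 nM (final) double-stranded abasic-site substrate bearing 5'-TAMRA and 3'-BHQ-2 was added. Incision was followed as fluorescence increase over three reads.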
# [4] = molecular target: DNA repair nuclease/redox regulator APEX1 (Homo sapiens) (UniProt P27695); assay: qHTS FP-Based Assay for Inhibitors of the Human Apurinic/apyrimidinic Endonuclease 1 (APE1) (AID 2573); details: APE1 binding to TAMRA-labelled double-stranded DNA, fluorescence polarization displacement; series mostly up to 28.5 µM
# [5] = molecular target: Cytochrome P450 2C19 (Homo sapiens) (UniProt P33261); assay: qHTS for inhibitors of CYP2C19 against the NCATS DSHEA and TCM libraries (AID 1919974); details: CYP2C19 enzyme inhibition, luminescence qHTS; series mostly up to 34.1 µM;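 further: luminescence from luciferin released by CYP2C19 oxidation of a pro-luciferin substrate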
# Sequence of Cytochrome P450 2C19 (Homo sapiens) (P33261 whole entry, looked up, canonical isoform): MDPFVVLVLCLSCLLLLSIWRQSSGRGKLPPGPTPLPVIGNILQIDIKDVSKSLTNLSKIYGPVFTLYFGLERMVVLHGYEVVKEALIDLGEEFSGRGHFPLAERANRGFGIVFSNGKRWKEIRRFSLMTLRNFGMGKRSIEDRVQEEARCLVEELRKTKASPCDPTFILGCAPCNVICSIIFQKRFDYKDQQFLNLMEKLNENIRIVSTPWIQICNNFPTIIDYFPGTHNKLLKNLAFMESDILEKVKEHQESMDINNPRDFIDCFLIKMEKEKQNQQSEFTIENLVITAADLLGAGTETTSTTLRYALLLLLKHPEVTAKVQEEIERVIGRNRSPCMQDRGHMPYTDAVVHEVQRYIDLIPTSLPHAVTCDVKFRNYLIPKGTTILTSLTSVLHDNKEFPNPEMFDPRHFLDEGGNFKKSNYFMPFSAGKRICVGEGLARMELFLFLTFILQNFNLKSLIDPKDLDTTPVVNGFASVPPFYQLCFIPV
# Summary of the method: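 Read-out is luminescence after P450-Glo detection (30 min, RT). Before that: 15 min compound–enzyme preincubation, then 30-45 min reaction with 1x NADPH regeneration solution, substrate concentration isoform-specific.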
# [6] = molecular target: Nuclear receptor subfamily 1 group I member 2 (Homo sapiens) (UniProt O75469); assay: Dual reporter qHTS for agonist of Pregnane X Receptor (hPXR) against the NCATS DSHEA and TCM libraries: Luminescence readout (AID 1920059); details: hPXR dual reporter cells, luciferase luminescence agonist; series mostly up to 40 µM
# Sequence of Nuclear receptor subfamily 1 group I member 2 (Homo sapiens) (O75469 whole entry, looked up): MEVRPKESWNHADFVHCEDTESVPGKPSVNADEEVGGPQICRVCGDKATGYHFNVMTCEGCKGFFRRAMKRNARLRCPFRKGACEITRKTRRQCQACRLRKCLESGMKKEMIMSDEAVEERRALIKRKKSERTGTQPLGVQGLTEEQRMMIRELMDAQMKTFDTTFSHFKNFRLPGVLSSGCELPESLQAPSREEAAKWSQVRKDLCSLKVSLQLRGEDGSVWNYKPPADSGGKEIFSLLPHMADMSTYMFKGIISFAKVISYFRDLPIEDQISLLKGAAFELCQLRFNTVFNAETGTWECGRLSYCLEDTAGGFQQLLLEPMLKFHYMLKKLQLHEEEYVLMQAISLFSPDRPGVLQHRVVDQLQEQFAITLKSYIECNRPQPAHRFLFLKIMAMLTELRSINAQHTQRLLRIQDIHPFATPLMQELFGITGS
# Summary of the method: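 Luminescent PXR reporter read (ONE-Glo) after a CellTiter-Fluor viability read, following 24 h, 37C treatment of HepG2 cells stably carrying hPXR-Luc.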
# [7] = molecular target: Estrogen receptor (Homo sapiens) (UniProt P03372); assay: qHTS assay for small molecule antagonists of estrogen receptor alpha signaling (AID 588513; active means well fitted curve in the direction sought with a large enough effect in the signal ratio, with a control signal flat, not every such curve was filed as active; the % refers to the signal ratio); details: ER-alpha-UAS-bla HEK293, beta-lactamase ratio, antagonist mode; series mostly up to 76.9 µM
# Sequence of Estrogen receptor (Homo sapiens) (P03372 whole entry, looked up): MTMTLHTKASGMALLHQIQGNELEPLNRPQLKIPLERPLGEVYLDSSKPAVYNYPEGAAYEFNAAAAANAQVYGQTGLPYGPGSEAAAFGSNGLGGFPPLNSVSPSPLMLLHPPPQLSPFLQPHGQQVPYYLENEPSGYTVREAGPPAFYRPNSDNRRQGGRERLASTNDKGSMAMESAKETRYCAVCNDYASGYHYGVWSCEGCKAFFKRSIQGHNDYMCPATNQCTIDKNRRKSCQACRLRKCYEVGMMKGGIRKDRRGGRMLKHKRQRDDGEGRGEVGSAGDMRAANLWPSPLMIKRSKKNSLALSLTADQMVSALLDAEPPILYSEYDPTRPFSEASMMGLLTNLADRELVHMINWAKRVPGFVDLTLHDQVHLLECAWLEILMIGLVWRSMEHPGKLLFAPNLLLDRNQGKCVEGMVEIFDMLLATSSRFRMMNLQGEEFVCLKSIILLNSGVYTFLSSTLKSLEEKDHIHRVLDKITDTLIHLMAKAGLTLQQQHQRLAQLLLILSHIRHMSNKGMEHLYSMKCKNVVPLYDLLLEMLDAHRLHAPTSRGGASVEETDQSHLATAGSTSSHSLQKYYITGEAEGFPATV
# Summary of the method: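 ER-alpha-UAS-bla GripTite HEK 293 cells in 2% charcoal/dextran-treated FBS medium; compounds titrated (1:2, duplicate), then stimulated with 0.5 nM 17-beta-estradiol for 18 h at 37C. CCF4 beta-lactamase fluorescence; Hill-fit IC50 and efficacy.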
# [8] = molecular target: Estrogen receptor (Homo sapiens) (UniProt P03372); assay: qHTS assay for small molecule agonists of estrogen receptor alpha signaling (AID 588514; calls by dose curve; further: nearly all actives have a fitted effect of over 70% in size); details: ER-alpha-UAS-bla HEK293, beta-lactamase ratio, 18 h; series mostly up to 76.8 µM
# Summary of the method: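 Cells were plated at 5000/well, incubated 4 hrs at 37 C, dosed with compound titration series, incubated 18 hrs at 37 C, loaded with CCF4 dye for 2 hrs at RT, then fluorescence was read.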
# [9] = molecular target: Peroxisome proliferator-activated receptor delta (Homo sapiens) (UniProt Q03181); assay: qHTS assay for small molecule agonists of peroxisome proliferator-activated receptor delta signaling (AID 588534; calls by dose curve); details: HEK293T PPARdelta-UAS-bla, beta-lactamase ratio, 18 h; series mostly up to 76.7 µM
# Sequence of Peroxisome proliferator-activated receptor delta (Homo sapiens) (Q03181 whole entry, looked up): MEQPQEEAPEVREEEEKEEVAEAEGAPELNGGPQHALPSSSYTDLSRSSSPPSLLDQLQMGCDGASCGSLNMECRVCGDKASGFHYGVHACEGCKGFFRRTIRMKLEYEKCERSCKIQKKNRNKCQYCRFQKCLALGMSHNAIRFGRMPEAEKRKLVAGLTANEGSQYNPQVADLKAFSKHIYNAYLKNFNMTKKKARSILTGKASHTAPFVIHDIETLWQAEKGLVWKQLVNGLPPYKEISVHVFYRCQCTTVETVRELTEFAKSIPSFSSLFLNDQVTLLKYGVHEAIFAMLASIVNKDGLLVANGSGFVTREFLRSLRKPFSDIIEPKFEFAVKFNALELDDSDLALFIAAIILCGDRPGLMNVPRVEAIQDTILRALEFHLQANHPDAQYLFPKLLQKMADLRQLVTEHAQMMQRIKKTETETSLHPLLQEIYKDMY
# Summary of the method: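 Fluorescence from CCF4 substrate cleavage by beta-lactamase reporter, read 2 hrs at RT, measured agonist activity. Compounds were tested with 18 hrs exposure at 37 C. Concentration-response data fitted to Hill equation.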
# [10] = qHTS assay for small molecule antagonists of peroxisome proliferator-activated receptor delta signaling (AID 588535; active means well fitted inhibition curve with a large enough effect in the signal ratio, with a control signal flat, not every such curve was filed as active; the % refers to the signal ratio;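 on max response: cells co-treated with a PPAR-delta agonist as stimulator during compound exposure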); details: HEK293T PPARd-UAS-bla, beta-lactamase FRET ratio, 18 h; 460 nm channel
# Summary of the method: (§1)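 HEK293T PPAR-delta-UAS-bla cells, 4000/well, 2% charcoal/dextran FBS; 5 h 37 C; cpd titration; 18 h 37 C; CCF4 2 h RT; FI 460/530 nm; Hill fit → IC50, efficacy.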
# [11] = molecular target: Peroxisome proliferator-activated receptor delta (Homo sapiens) (UniProt Q03181); assay: as above; details: HEK293T PPARd-UAS-bla, beta-lactamase FRET ratio, 18 h; series mostly up to 76.7 µM
# Summary of the method: as §1
# [12] = molecular target: Peroxisome proliferator-activated receptor gamma (Homo sapiens) (UniProt P37231); assay: qHTS assay for small molecule agonists of peroxisome proliferator-activated receptor gamma signaling (AID 588536; active means well fitted curve in the direction sought with a large enough effect in the signal ratio, with a control signal flat, not every such curve was filed as active; the % refers to the signal ratio); details: HEK293 PPARg-UAS-bla, beta-lactamase ratio, 16 h, percent of rosiglitazone response, DMSO as zero; series mostly up to 76.7 µM
# Sequence of Peroxisome proliferator-activated receptor gamma (Homo sapiens) (P37231 whole entry, looked up): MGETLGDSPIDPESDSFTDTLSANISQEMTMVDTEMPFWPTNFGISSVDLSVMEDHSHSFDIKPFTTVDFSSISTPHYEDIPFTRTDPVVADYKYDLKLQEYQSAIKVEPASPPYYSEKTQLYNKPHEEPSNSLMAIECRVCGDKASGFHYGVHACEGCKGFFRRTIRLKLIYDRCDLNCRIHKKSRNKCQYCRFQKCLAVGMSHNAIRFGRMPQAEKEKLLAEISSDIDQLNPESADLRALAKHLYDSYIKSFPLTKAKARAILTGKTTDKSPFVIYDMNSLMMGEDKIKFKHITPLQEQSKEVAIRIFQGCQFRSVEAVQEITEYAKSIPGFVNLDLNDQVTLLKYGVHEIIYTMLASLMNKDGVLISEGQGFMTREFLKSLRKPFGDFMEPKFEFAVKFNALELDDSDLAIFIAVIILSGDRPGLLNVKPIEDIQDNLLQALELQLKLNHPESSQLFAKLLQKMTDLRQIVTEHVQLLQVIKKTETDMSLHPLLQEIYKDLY
# Summary of the method: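 GeneBLAzer PPAR-gamma-UAS-bla HEK293 cells in 1% charcoal/dextran-treated FBS medium were treated 16 h at 37 C with compounds. Beta-lactamase activity was read by CCF4 ratio (460/530 nm). Response was normalized to 2 uM rosiglitazone (100%) and DMSO, then Hill-fitted for EC50 and efficacy.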
# [13] = molecular target: Peroxisome proliferator-activated receptor gamma (Homo sapiens) (UniProt P37231); assay: qHTS assay for small molecule antagonists of peroxisome proliferator-activated receptor gamma signaling (AID 588537; active means well fitted inhibition curve with a large enough effect in the signal ratio, with a control signal flat, not every such curve was filed as active; the % refers to the signal ratio;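 further: reporter cells co-stimulated with 50 nM rosiglitazone agonist during compound treatment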); details: HEK293 PPARg-UAS-bla, beta-lactamase ratio, antagonist mode; series mostly up to 76.8 µM
# Summary of the method: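 Antagonist mode, beta-lactamase reporter in HEK293; charcoal/dextran FBS 1%; 3000 cells/well, 37 C 6-6.5 h; cpd titration + rosiglitazone 50 nM final, 16 h 37 C; CCF4, 2 h RT; 460/530 nm; Hill fit → IC50, efficacy.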
# [14] = molecular target: Vitamin D3 receptor (Homo sapiens) (UniProt P11473); assay: qHTS assay for small molecule antagonists of vitamin D receptor signaling (AID 588541; calls by dose curve;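 further: receptor activated by calcitriol during compound treatment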); details: HEK293T VDR-UAS-bla, beta-lactamase ratio, antagonist mode; series mostly up to 76.7 µM
# Sequence of Vitamin D3 receptor (Homo sapiens) (P11473 whole entry, looked up): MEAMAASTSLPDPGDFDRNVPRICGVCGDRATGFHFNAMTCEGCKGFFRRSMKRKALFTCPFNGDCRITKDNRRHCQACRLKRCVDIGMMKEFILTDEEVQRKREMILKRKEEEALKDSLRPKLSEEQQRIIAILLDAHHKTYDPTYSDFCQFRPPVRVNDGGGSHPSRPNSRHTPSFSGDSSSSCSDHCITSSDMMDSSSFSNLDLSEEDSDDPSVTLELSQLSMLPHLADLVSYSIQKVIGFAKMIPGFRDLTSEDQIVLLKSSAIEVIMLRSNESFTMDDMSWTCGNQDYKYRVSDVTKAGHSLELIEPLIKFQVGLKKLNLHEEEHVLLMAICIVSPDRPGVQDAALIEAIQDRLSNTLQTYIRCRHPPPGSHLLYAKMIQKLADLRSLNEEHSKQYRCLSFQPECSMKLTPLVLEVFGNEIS
# Summary of the method: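 Antagonist-mode beta-lactamase reporter assay: HEK293T VDR-UAS-bla cells were exposed to titrated compound alongside 1-alpha,25-dihydroxyvitamin D3 at 3 nM final for 16 h. Values were normalized to the 50 nM agonist control and DMSO basal, with IC50 and efficacy from Hill equation fits.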
# [15] = molecular target: Vitamin D3 receptor (Homo sapiens) (UniProt P11473); assay: qHTS assay for small molecule agonists of vitamin D receptor signaling (AID 588543; calls by dose curve); details: HEK293T VDR-UAS-bla, beta-lactamase ratio, 16 h; series mostly up to 76.8 µM
# Summary of the method: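 VDR-UAS-bla HEK293T cells, 2000/well, 2% charcoal-stripped FBS; compound titration 16 h at 37 C; CCF4 beta-lactamase ratio read. Normalized to 50 nM 1-alpha,25-dihydroxyvitamin D3 (100%) and DMSO; Hill fit gives EC50, efficacy.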
# [16] = qHTS assay for small molecule agonists of retinoid X receptor alpha signaling (AID 588544); details: HEK293T RXRa-UAS-bla, beta-lactamase reporter, 18 h; 530 nm emission
# [17] = qHTS assay for small molecule antagonists of retinoid X receptor alpha signaling (AID 588546; active means well fitted inhibition curve with a large enough effect in the signal ratio, with a control signal flat, not every such curve was filed as active; the % refers to the signal ratio;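 further: cells stimulated with 9-cis-retinoic acid as agonist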); details: HEK293T RXRa-UAS-bla, beta-lactamase ratio, antagonist mode; measured here: W530 green channel, cytotoxicity proxy
# Summary of the method: (§2)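 Beta-lactamase reporter inhibition, read as CCF4 fluorescence ratio (ex 405, em 460/530 nm) after 2 h at RT. HEK293T UAS-bla cells, 2500/well, were stimulated with 9-cis-RA at 500 or 100 nM final alongside test compound for 18 h at 37 C.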
# [18] = molecular target: Retinoic acid receptor RXR-alpha (Homo sapiens) (UniProt P19793); assay: as above; details: HEK293T RXRa-UAS-bla, beta-lactamase ratio, antagonist mode
# Sequence of Retinoic acid receptor RXR-alpha (Homo sapiens) (P19793 whole entry, looked up): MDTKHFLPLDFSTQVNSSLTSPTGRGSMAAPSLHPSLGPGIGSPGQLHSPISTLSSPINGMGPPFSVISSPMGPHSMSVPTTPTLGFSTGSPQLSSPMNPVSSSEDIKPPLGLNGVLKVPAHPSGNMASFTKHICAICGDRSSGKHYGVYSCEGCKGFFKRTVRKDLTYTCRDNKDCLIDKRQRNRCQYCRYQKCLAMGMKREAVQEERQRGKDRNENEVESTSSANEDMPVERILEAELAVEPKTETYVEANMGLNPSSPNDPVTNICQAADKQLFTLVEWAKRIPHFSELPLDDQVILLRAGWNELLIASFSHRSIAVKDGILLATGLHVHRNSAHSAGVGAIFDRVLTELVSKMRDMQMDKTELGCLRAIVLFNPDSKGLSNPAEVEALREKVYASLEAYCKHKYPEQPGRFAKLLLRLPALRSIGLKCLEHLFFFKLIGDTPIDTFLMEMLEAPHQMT
# Summary of the method: as §2
# [19] = qHTS assay for small molecule agonists of the antioxidant response element (ARE) signaling pathway (AID 651741; active means well fitted activation curve with a large enough effect in the signal ratio; the % refers to the signal ratio); details: HepG2 ARE-bla reporter, beta-lactamase FRET ratio, 16 h; series mostly up to 96 µM
# Summary of the method: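 Quantitative HTS in HepG2 cells stably expressing an ARE-beta-lactamase reporter; 16 h compound exposure at 37 C, followed by 2 h room-temperature incubation with LiveBLAzer B/G FRET substrate and fluorescence measurement.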
# [20] = qHTS assay for small molecule activators of the p53 signaling pathway (AID 651743; active means well fitted activation curve with a large enough effect in the signal ratio, not every such curve was filed as active; the % refers to the signal ratio); details: HCT-116 p53RE-bla, beta-lactamase FRET ratio, 16 h; activation: stronger effect = higher value
# Summary of the method: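 Read-out is fluorescence intensity from the LiveBLAzer B/G FRET substrate, added for 2 hours at room temperature after HCT-116 p53RE-bla cells had been incubated with compounds for 16 hours at 37 C.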
smiles,measurement,setting,value
CCNC[C@H](O)c1cccc(O)c1,outcome,[1],inactive
same,outcome,[2],inactive
same,outcome,[3],inactive
same,outcome,[4],inactive
C=CCc1ccc2c(c1)OCO2,Potency,[5],inactive
same,Potency,[6],inactive
CNC(=O)N(C)c1nnc(C(C)(C)C)s1,Potency,[7],inactive
same,Potency,[8],inactive
same,outcome,[9],inactive
same,max response,[10],22%
same,Potency,[11],inactive
same,outcome,[12],inactive
same,Potency,[13],inactive
same,outcome,[14],inactive
same,outcome,[15],inactive
same,max response,[16],-5.03%
same,max response,[17],-11.1%
same,max response,[18],-28.5% (inactive)
same,Potency,[19],inactive
same,activation,[20],-3.47% (inactive)

# — PubChem BioAssay (NCATS)
